Records with an inconclusive call do not appear. A call without a number means that no potency is given here. Calls of active or inactive are those of the source. The call rests on the fitted dose curve; in most records, active means well fitted cell-killing curve with a large enough effect in the repeat runs; inconclusive means weak or mixed curves, or effect the other way; inactive means no such curve, though single readings can be large or run the other way.
Potency means the concentration at half of the fitted maximal effect.

The test in a line: Caspase-3/7 induction in CHO-K1 cells by small molecules, qHTS cell viability counter screen (AID 1346979). Further: nearly all actives have a fitted effect of over 35% in size. As to conditions: CellTiter-Fluor fluorescence, 17 h; series mostly up to 92.4 µM. In outline:
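Cells (CHO-K1, wild type) are plated at 1,500 per well and incubated 5hr. Test compounds in DMSO are then pinned in, followed by 16hr at 37C and 5% CO2. Viability is read by CellTiter-Fluor fluorescence after 1hr.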
For orientation: qHTS replaces the single test concentration by a dilution series.
Turning to `CCCCCCCC/C=C\CCCCCCCC(=O)OCC`, the Potency result was “inactive”. With `S=C([S-])NCCNC(=S)[S-].[Mn+2]`, the Potency entry is “inactive”.

Consider `CCOC(=O)C(F)(F)F`, for which the Potency result is “inactive”.

In the case of `CCCCCCCN`, the Potency result was “inactive”.

With `c1ccc(-c2ccccn2)nc1`, the Potency entry was “inactive”. Turning to `CC(C)(C)Cl`, the Potency entry is “inactive”. As for `CC(C)CC(=O)C1C(=O)c2ccccc2C1=O`, the Potency is 61.1 µM (active). Regarding `O=C(CS)Nc1ccccc1`, the Potency entry was “inactive”.

Take `CC(C)O.CC(C)O.CCOC(=O)/C=C(\C)O.CCOC(=O)/C=C(\C)O.[Ti]`: the Potency entry was “inactive”. Regarding `Nc1cccc(S(=O)(=O)c2cccc(N)c2)c1`, the Potency entry is “inactive”.

Regarding `CCC(C)O` (stereo not given), the Potency entry is “inactive”. For `NCC(=O)CCC(=O)O`, the Potency entry was “inactive”. Turning to `Cc1nn(C)c(Oc2ccccc2)c1/C=N/OCc1ccc(C(=O)OC(C)(C)C)cc1`, the Potency is 0.0154 µM (active). On to `O=S(=O)(Oc1ccc(Cl)cc1)c1ccccc1`, for which the Potency entry is “inactive”. On to `CCO[C@H](Cc1ccc(OCCc2ccc(OS(C)(=O)=O)cc2)cc1)C(=O)O`, for which the Potency result is “inactive”.

On to `CCn1cc(C(=O)O)c(=O)c2cnc(N3CCNCC3)nc21`, for which the Potency entry is “inactive”. `O=C(O)c1ccc(-n2nc(-c3ccccc3O)nc2-c2ccccc2O)cc1`: the Potency is 18.8 µM (active).

In the case of `Cc1cccc(C)c1NC(=O)CN(CC(=O)O)CC(=O)O`, the Potency result is “inactive”. Consider `COc1ccc2cccc(CCNC(C)=O)c2c1`, for which the Potency entry was “inactive”. Consider `O=C(NCC1CN(c2ccc(N3CCOCC3=O)cc2)C(=O)O1)c1ccc(Cl)s1` (stereo not given), for which the Potency result was “inactive”. As for `CCO[Si](CCCCl)(OCC)OCC`, the Potency entry is “inactive”. The same measure, in the same setting: the result for `CCCCC/C=C\C/C=C\CCCCCCCC(=O)NC(C)c1ccccc1` (stereo not given) reads 26.6 µM (active); that for `C[N+]1(C)CCC(OC(=O)C(O)(c2ccccc2)C2CCCC2)C1` (stereo not given), “inactive”.

In the case of `Brc1c2ccccc2c(Br)c2ccccc12`, the activity change, negative = cytotoxicity was 14.3% [at 8.39 µM] (inactive).

Turning to `Cc1cccc(C)c1OCC(=O)N[C@@H](Cc1ccccc1)[C@@H](O)C[C@H](Cc1ccccc1)NC(=O)[C@H](C(C)C)N1CCCNC1=O`, the Potency is 26.6 µM (active).

Regarding `COc1cc(Cl)c(OC)cc1N`, the Potency entry was “inactive”. In the case of `C=CC(=O)OCCOCCOC(=O)C=C`, the Potency was 15.4 µM (active). On to `Cc1[nH]c(C)c(Cl)c(=O)c1Cl`, for which the activity change, negative = cytotoxicity was 1.93% [at 19 µM] (inactive). As to `Cc1ccc(C(=O)Oc2ccc(C(O)CNC(C)(C)C)cc2OC(=O)c2ccc(C)cc2)cc1` (stereo not given), the Potency is 29.8 µM (active).

With `CCCn1cnc2c1c(=O)n(CCCCC(C)=O)c(=O)n2C`, the Potency entry is “inactive”.

The record behind these values is PubChem BioAssay (Tox21).
